Data taken from ChEMBL document CHEMBL1201862, “PubChem BioAssay data set” (2004).
Out of some 44,000 sequences screened, about 3,500 (8%) were called active. No stated cut-off is given here; in the data, active = GI50 up to about 1.1 µM and inactive = higher. Not all results are given here. Potency and affinity values are given separately.

Tested on: PC-3

| Substance | GI50 |
| --- | --- |
| [Bis(aminomethyl)pentamethylenesilane]tetrachloropaltinum(IV), CHEMBL2146204 | 1.83 µM |
| [Bis(aminomethyl)dimethylsilane]tetrachloroplatinum(IV), CHEMBL2146190 | 22.9 µM |
| [Bis(aminomethyl)tetramethylenesilane]tetrachloropaltinum(IV), CHEMBL2146189 | 8.36 µM |
| CISPLATIN, CHEMBL11359 | 5.01 µM |
| [Bis(aminomethyl)tetramethylenesilane]dichloropaltinum(II), CHEMBL2146205 | 7.19 µM |
| [Bis(aminomethyl)pentamethylenesilane]dichloropaltinum(II), CHEMBL2146202 | 1.64 µM |
